From PubChem BioAssay (Tox21) come the findings set out here.

Assay [1] is described as follows: qHTS assay for small molecules that induce genotoxicity in human embryonic kidney cells expressing luciferase-tagged ATAD5 (AID 651632). Further: nearly all actives have a fitted effect of over 15% in size. In short, it runs like this: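 Concentration-response screen for ATAD5 upregulation in HEK293T luciferase reporter cells; 16 hr treatment at 37C, then luminescence after 30 min with Amplite at room temperature.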
For orientation: qHTS replaces the single test concentration by a dilution series.

Assay [2] in a line: qHTS assay for small molecule agonists of the p53 signaling pathway - cell viability (AID 651633; calls by dose curve;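 further: p53RE-bla HCT reporter cells with a stable beta-lactamase p53 reporter; series mostly up to about 83 µM; nearly all actives have a fitted effect of over 30% in size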). In short, it runs like this:
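p53RE-bla cells, seeded at 4,000 per well and rested 5 h at 37 C/5% CO2, received compounds in DMSO for 16 h at 37 C. CellTiter-Glo was then added, and luminescence was read after 30 min at room temperature to gauge cytotoxicity.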

A short description of assay [3]: qHTS assay for small molecules that induce genotoxicity in human embryonic kidney cells expressing luciferase-tagged ATAD5 - cell viability (AID 651634; calls by dose curve; further: nearly all actives have a fitted effect of over 25% in size). A digest of the protocol:
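15.5 hr compound or vehicle exposure of HEK293T cells expressing luciferase-tagged ATAD5 at 37C; live-cell protease activity is read by fluorescence after 30 min of CellTiter-Fluor.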

Assay [4] is described as follows: qHTS assay for small molecule disruptors of the mitochondrial membrane potential - cell viability (AID 720634; calls by dose curve;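 further: human HepG2 liver cancer cells; series mostly up to about 83 µM; nearly all actives have a fitted effect of over 20% in size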). In short, it runs like this:
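In this qHTS format, HepG2 cells plated overnight were pinned with compound, incubated 1 hr, and assayed for ATP luminescence with CellTiter-Glo after m-MPI dye addition.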

Assay [5] is described as follows: qHTS assay for small molecule disruptors of the mitochondrial membrane potential (AID 720635). Further: potency means the concentration at half of the fitted maximal effect. In short, it runs like this: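 HepG2 cells (2,000/well) attached overnight at 37C, then took compound for 1 hr at 37C, 5% CO2. Mito-MPS dye was added for 30 min; fluorescence was read at 490/535 nm (monomers) and 540/590 nm (aggregates).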
Assay [6] is described as follows: qHTS assay to test for compound auto fluorescence at 590 nm (red) in HepG2 cells (AID 720674). In short, it runs like this: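 Rose Bengal sodium served as the red fluorophore standard. HepG2 monolayers (overnight attachment, MEM with 10% FBS) were exposed to test compounds for 1 hr at 37 C and read at Ex 540/Em 590 nm.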
A short description of assay [7]: qHTS assay to test for compound auto fluorescence at 460 nm (blue) in HEK293 cells (AID 720678). In short, it runs like this:
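Auto fluorescence in the blue band was quantified as triamterene equivalency. HEK293 cells were seeded at 2,000/well, dosed after a 4-5 hr attachment, and kept overnight at 37C before the 405/460 nm reading.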

A short description of assay [8]: qHTS assay to test for compound auto fluorescence at 590 nm (red) in HEK293 cells (AID 720679). A digest of the protocol:
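Autofluorescence equivalency to Rose Bengal sodium, 540/590nm, in HEK293 cells exposed overnight to 23 nL compound per well.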

Assay [9] in a line: qHTS assay to test for compound auto fluorescence at 535 nm (green) in HEK293 cells (AID 720680).
A short description of assay [10]: qHTS assay to test for compound auto fluorescence at 460 nm (blue) in HEK293 cell free culture (AID 720681). A digest of the protocol:
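Test compounds were pinned into cell-free culture medium (DMEM with 10% FBS) and fluorescence was read directly at Ex/Em 405/460 nm. Signals were expressed as fluorescence equivalents of triamterene, with DMSO vehicle as control.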

Assay [11] in a line: qHTS assay to test for compound auto fluorescence at 535 nm (green) in HEK293 cell free culture (AID 720682). In short, it runs like this: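 Steps: dispense DMEM/10% FBS into empty wells; pin in compound or DMSO; measure fluorescence at 485/535 nm. Values are fluorescein equivalents.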
The nature of assay [12]: qHTS assay to test for compound auto fluorescence at 590 nm (red) in HEK293 cell free culture (AID 720683). A digest of the protocol:
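Tox21 10K library compounds were pinned into cell-free DMEM with 10% FBS and fluorescence was read at excitation 540 nm. Activity is expressed as Rose Bengal sodium equivalency.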

The nature of assay [13]: qHTS assay to test for compound auto fluorescence at 590 nm (red) in HepG2 cell free culture (AID 720684). In short, it runs like this:
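Ex 540 / Em 590 nm read of compound in cell-free MEM (10% FBS). Rose Bengal sodium reference.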

Assay [14] in a line: qHTS assay to test for compound auto fluorescence at 460 nm (blue) in HepG2 cell free culture (AID 720685). In short, it runs like this:
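Cell-free plates of MEM plus 10% FBS received 23 nL compound or DMSO vehicle; blue-channel (405/460 nm) intensity scored against triamterene as reference fluorophore.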

Assay [15] is described as follows: qHTS assay to test for compound auto fluorescence at 535 nm (green) in HepG2 cell free culture (AID 720686).
The nature of assay [16]: qHTS assay to test for compound auto fluorescence at 460 nm (blue) in HepG2 cells (AID 720687). A digest of the protocol:
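Cells (2,000/well in MEM with 10% FBS) attached overnight at 37 C, then were exposed to compound or DMSO for 1 hr at 37 C, 5% CO2. Fluorescence read at Ex/Em 405/460 nm, expressed as triamterene-equivalent signal.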

Assay [17] is described as follows: qHTS assay to test for compound auto fluorescence at 535 nm (green) in HepG2 cells (AID 720675).
The target in assay [18] is Glucocorticoid receptor (Homo sapiens) (UniProt P04150). In words: qHTS assay to identify small molecule agonists of the glucocorticoid receptor (GR) signaling pathway (AID 720691; active means well fitted activation curve with a large enough effect in the signal ratio in the repeat runs, not every such curve was filed as active; the % refers to the signal ratio). A digest of the protocol:
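Measures GR pathway activation through a GRE-beta-lactamase reporter stably integrated in HeLa cells, with 18 h compound treatment at 37 C and fluorescence detection using a FRET substrate.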

A short description of assay [19]: qHTS assay for small molecule agonists of the p53 signaling pathway (AID 651631; calls by dose curve; further: nearly all actives have a fitted effect of over 15% in size). In short, it runs like this: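 HCT-116 p53RE-bla reporter line, 16 h compound treatment at 37 °C, then fluorescence after 2 h with B/G FRET substrate.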
Assay [20] addresses Glucocorticoid receptor (Homo sapiens) (UniProt P04150). In words: qHTS assay to identify small molecule antagonists of the glucocorticoid receptor (GR) signaling pathway (AID 720692; active means well fitted inhibition curve with a large enough effect in the signal ratio in the repeat runs, not every such curve was filed as active; the % refers to the signal ratio). In short, it runs like this:
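Tox21 10K library screened in concentration-response for blockade of dexamethasone (5 nM final)-induced GRE-bla reporter activity in HeLa cells; 18 h treatment, fluorescence read.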

Each structure is given as a SMILES string. Values joined by “and” are separate entries in the source; they are usually repeats but may differ in a detail not shown here. Identical values can stand only once. Inconclusive results are not listed. A structure can be active in one record and inactive in another. Active and inactive are the calls of the source. Unless noted, the call rests on the fitted dose curve; in most records, active means well fitted curve in the direction sought with a large enough effect in the repeat runs; inconclusive means weak or mixed curves; inactive means no such curve, though single readings can be large; an effect the other way counts as inactive or inconclusive.

Glucocorticoid receptor (Homo sapiens), sequence (P04150 whole entry, looked up): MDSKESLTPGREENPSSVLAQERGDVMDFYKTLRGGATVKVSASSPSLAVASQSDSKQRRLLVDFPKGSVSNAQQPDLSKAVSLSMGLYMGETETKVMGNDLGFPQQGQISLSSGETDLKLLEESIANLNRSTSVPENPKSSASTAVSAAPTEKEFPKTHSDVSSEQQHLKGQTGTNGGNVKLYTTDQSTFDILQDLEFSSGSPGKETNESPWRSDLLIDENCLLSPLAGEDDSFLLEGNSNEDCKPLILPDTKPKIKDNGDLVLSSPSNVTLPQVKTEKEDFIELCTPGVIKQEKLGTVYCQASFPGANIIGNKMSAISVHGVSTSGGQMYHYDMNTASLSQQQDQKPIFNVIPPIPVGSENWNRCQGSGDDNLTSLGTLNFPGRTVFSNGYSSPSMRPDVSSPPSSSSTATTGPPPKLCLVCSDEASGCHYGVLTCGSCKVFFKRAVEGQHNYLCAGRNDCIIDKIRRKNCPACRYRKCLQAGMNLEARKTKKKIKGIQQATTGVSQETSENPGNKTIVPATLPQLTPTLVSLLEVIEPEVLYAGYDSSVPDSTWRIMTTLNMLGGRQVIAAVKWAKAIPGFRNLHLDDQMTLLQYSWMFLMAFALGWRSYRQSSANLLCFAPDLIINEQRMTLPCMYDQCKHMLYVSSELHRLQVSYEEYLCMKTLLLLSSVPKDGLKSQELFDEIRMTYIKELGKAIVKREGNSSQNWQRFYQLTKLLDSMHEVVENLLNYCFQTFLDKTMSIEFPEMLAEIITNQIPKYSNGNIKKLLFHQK

`Cc1ccc([N+](=O)[O-])cc1C`: the molecule was classed as inactive in assay [1], in assay [2], in [3], in assay [6], in [7] and in assay [8]. The molecule was classed as inactive in [9], in assay [10], in assay [11], in assay [12], in [13] and in [14]. Besides, the outcome in assay [15] and in [16] was inactive. In addition, the Potency result in assay [4] was “inactive”. In addition, the Potency in assay [5] is 47.7 µM (active) and inactive.
On to `Nc1ccc(Br)cc1`, for which the molecule was called inactive in [1], in assay [2], in assay [3], in assay [6], in assay [17] and in assay [7]. Moreover, the molecule was classed as inactive in assay [8], in assay [9], in assay [10], in [11], in [12] and in assay [13]. Besides, the molecule was called inactive in [14], in [15], in assay [16] and in assay [18]. For the same molecule, in [4], the Potency entry was “inactive”.
Consider `CCCN(CCC)c1c([N+](=O)[O-])cc(C(F)(F)F)cc1[N+](=O)[O-]`, for which the result in [1], in assay [2], in assay [3], in [6], in assay [17] and in assay [7] was inactive. Moreover, the result in assay [8], in assay [9], in assay [10], in assay [12], in assay [13] and in assay [14] was inactive. The result in [15] and in assay [16] was inactive. Moreover, the Potency entry in [4] is “inactive”.
Consider `O=C1CCCN1`, for which the call in [1], in assay [2], in [3], in assay [6], in [17] and in [7] was inactive. In addition, the molecule was classed as inactive in assay [8], in assay [9], in [10], in [11], in [12] and in assay [13]. The molecule was called inactive in [14], in assay [15], in assay [16] and in assay [18]. The Potency entry in assay [4] was “inactive”.
Take `CON(C)C(=O)Nc1ccc(Cl)c(Cl)c1`: the molecule was called inactive in assay [19], in assay [1], in [2], in assay [3], in assay [6] and in [17]. Further, the outcome in [7], in assay [8], in [9], in assay [10], in assay [12] and in assay [13] was inactive. In addition, the result in assay [14], in [15], in assay [16] and in [18] was inactive. In addition, the Potency in [5] is 61.4 µM (active) and 43.3 µM (active). For the same molecule, in assay [20], the Potency entry was “inactive”.
With `CC(Oc1ccc(Cl)cc1Cl)C(=O)O` (configuration not stated), the call in assay [19], in assay [1], in [2], in [3], in assay [6] and in assay [7] was inactive. Also, the molecule was called inactive in assay [8], in [9], in assay [10], in assay [11], in assay [12] and in assay [13]. Besides, the outcome in assay [14], in [15], in assay [16] and in [18] was inactive. Moreover, the Potency entry in [20] is “inactive”.
`O=NN1CCCC1`: the result in assay [19], in assay [1], in assay [2], in assay [3], in [6] and in assay [7] was inactive. In addition, the outcome in assay [8], in assay [9], in assay [10], in [12], in assay [13] and in [14] was inactive. The call in [15], in assay [16] and in [18] was inactive. Further, the Potency entry in assay [4] and in assay [20] was “inactive” throughout.
Turning to `CCNc1nc(NC(C)C)nc(SC)n1`, the outcome in assay [1], in [2], in [3], in [6], in assay [17] and in assay [7] was inactive. For the same molecule, the call in [8], in assay [9], in assay [10], in [12], in [13] and in [14] was inactive. The outcome in [15] and in [16] was inactive. Further, the Potency entry in [4] is “inactive”.
